PubChem BioAssay (Tox21)
Records with an inconclusive call do not appear. Entries that show only a call come without a potency. Active and inactive are the calls of the source. Unless noted, the call rests on the fitted dose curve; in most records, active means well fitted curve in the direction sought with a large enough effect in the repeat runs; inconclusive means weak or mixed curves; inactive means flat fitted curve, though single readings scatter.

Test system: not listed separately
Assay: qHTS assay to test for compound auto fluorescence at 460 nm (blue) in HepG2 cells (AID 720687)
Conditions: autofluorescence 405/460 nm, 1 h; series mostly up to 91.3 µM; fluorescence, % of fluorescent control: at the top concentration
Procedure, shortened: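 Blue-channel autofluorescence (Ex/Em 405/460 nm, triamterene-equivalent) was measured after 1 hr compound exposure at 37 C, 5% CO2. Cells were HepG2, plated overnight at 37 C in MEM plus 10% FBS.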
With `CNC(=O)N(C)c1nnc(C(C)(C)C)s1` the outcome was “inactive”. In the case of `CCC(C)c1cc([N+](=O)[O-])cc([N+](=O)[O-])c1O` (configuration not stated), the outcome is reported as “inactive”. In the case of `COP(=O)(OC)OC`, the outcome is reported as “inactive”. With `CCN(CC)C(=O)SCc1ccc(Cl)cc1` the outcome was “inactive”. In the case of `CCN(N=O)C(N)=O`, the outcome is reported as “inactive”. In the case of `Cc1ccccc1[N+](=O)[O-]`, the outcome is reported as “inactive”. For `Cc1ccc(OP(=O)(Oc2ccc(C)cc2)Oc2ccc(C)cc2)cc1`, the outcome was “inactive”. With `O=C(O)CC[N+](=O)[O-]` the outcome was “inactive”. With `CCCCC(CC)COC(=O)c1ccc(C(=O)OCC(CC)CCCC)c(C(=O)OCC(CC)CCCC)c1` (configuration not stated) the outcome was “inactive”. In the case of `Nn1cnnc1`, the outcome is reported as “inactive”. For `N[C@@H](Cc1ccc(N(CCCl)CCCl)cc1)C(=O)O`, the outcome was “inactive”. For `c1nc[nH]n1`, the outcome was “inactive”. In the case of `CCOP(=S)(OCC)O/N=C(\C#N)c1ccccc1`, the outcome is reported as “inactive”. With `C[C@]12CCC(=O)C[C@@H]1CC[C@@H]1[C@@H]2CC[C@]2(C)[C@@H](O)CC[C@@H]12` the outcome was “inactive”. In the case of `O=c1oc2ccccc2c(O)c1C(CC(O)c1ccc(-c2ccc(Br)cc2)cc1)c1ccccc1` (configuration not stated), the outcome is reported as “inactive”. In the case of `Nc1ccc(Cl)c(Cl)c1`, the outcome is reported as “inactive”. With `ClC1C(Cl)C(Cl)C(Cl)C(Cl)C1Cl` (configuration not stated) the outcome was “inactive”. In the case of `CCCCN(CCCC)N=O`, the outcome is reported as “inactive”. In the case of `O=C(Nc1ccc(Br)cc1)c1cc(Br)cc(Br)c1O`, the outcome is reported as “inactive”. For `S=C1NCCN1`, the outcome was “inactive”. For `CCOC(=S)S`, the outcome was “inactive”. For `Oc1c(Cl)c(Cl)c(Cl)c(Cl)c1Cl`, the outcome was “inactive”. With `O=P(Oc1ccccc1)(Oc1ccccc1)Oc1ccccc1` the outcome was “inactive”. For `CC(O)CCO` (configuration not stated), the outcome was “inactive”. With `O=P(O)(O)CCCl` the outcome was “inactive”. With `c1ccc(NNc2ccccc2)cc1` the outcome was “inactive”. With `CC(C)(OOC(C)(C)c1ccccc1)c1ccccc1` the outcome was “inactive”. In the case of `CC(C)N(C(=O)SCC(Cl)=C(Cl)Cl)C(C)C`, the outcome is reported as “inactive”. For `O=[N+]([O-])c1ccc(O)c([N+](=O)[O-])c1`, the outcome was “inactive”. For `O=[N+]([O-])c1cccc2ccccc12`, the outcome was “inactive”. In the case of `COP(=S)(OC)Oc1cc(Cl)c(Cl)cc1Cl`, the outcome is reported as “inactive”. In the case of `C=CCc1ccc2c(c1)OCO2`, the outcome is reported as “inactive”. In the case of `CCN(CC)N=O`, the outcome is reported as “inactive”. In the case of `C#C[C@]1(O)CC[C@H]2[C@@H]3CCC4=CC(=O)CC[C@]4(C)[C@H]3CC[C@@]21C`, the outcome is reported as “inactive”. In the case of `c1ccc(P(c2ccccc2)c2ccccc2)cc1`, the outcome is reported as “inactive”. For `Cc1cc(Cl)ccc1OCCCC(=O)O`, the outcome was “inactive”.

Molecular target: Glucocorticoid receptor (Homo sapiens) (UniProt P04150)
Sequence (P04150 whole entry, looked up): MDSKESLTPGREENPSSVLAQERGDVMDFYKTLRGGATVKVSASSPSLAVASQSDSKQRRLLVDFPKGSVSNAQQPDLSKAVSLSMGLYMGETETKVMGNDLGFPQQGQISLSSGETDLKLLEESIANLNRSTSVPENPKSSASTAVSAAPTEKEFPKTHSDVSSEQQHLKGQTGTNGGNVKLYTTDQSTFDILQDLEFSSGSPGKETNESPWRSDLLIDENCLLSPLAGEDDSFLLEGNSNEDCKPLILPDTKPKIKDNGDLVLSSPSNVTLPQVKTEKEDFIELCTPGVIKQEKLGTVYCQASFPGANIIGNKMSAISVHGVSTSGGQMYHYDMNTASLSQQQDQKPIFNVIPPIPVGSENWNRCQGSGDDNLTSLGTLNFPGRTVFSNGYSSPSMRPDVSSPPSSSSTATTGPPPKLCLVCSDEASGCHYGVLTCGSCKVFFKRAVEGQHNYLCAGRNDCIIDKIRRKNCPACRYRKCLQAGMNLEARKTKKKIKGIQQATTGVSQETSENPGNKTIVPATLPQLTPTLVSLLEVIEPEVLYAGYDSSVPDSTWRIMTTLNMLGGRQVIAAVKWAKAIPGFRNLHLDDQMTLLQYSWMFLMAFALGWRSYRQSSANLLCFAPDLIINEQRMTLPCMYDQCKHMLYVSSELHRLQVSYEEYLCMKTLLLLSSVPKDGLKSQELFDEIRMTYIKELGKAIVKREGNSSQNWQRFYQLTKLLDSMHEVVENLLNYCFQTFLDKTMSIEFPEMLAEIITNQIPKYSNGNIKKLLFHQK
Assay: qHTS assay to identify small molecule agonists of the glucocorticoid receptor (GR) signaling pathway (AID 720691; active means well fitted activation curve with a large enough effect in the signal ratio in the repeat runs, not every such curve was filed as active; the % refers to the signal ratio)
Conditions: GR-bla HeLa, beta-lactamase reporter ratio, 18 h; series mostly up to 62.4 µM; activation: at the top concentration
Procedure, shortened: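 Compounds in DMSO, alongside positive controls, were added to GR-bla HeLa reporter cells and incubated 18 h at 37 C; GRE-driven beta-lactamase was detected by fluorescence after 2 h with FRET substrate at room temperature.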
For `CCC(C)c1cc([N+](=O)[O-])cc([N+](=O)[O-])c1O` (configuration not stated), the Potency was “inactive”. For `COP(=O)(OC)OC`, the Potency was “inactive”. For `CCN(CC)C(=O)SCc1ccc(Cl)cc1`, the Potency was “inactive”. For `CCN(N=O)C(N)=O`, the Potency was “inactive”. For `Cc1ccccc1[N+](=O)[O-]`, the Potency was “inactive”. For `Cc1ccc(OP(=O)(Oc2ccc(C)cc2)Oc2ccc(C)cc2)cc1`, the Potency was “inactive”. With `O=C(O)CC[N+](=O)[O-]` the “activation” value was -3.13% [at 79.2 µM] (inactive). For `CCCCC(CC)COC(=O)c1ccc(C(=O)OCC(CC)CCCC)c(C(=O)OCC(CC)CCCC)c1` (configuration not stated), the Potency was “inactive”. For `Nn1cnnc1`, the Potency was “inactive”. For `N[C@@H](Cc1ccc(N(CCCl)CCCl)cc1)C(=O)O`, the Potency was “inactive”. For `c1nc[nH]n1`, the Potency was “inactive”. For `CCOP(=S)(OCC)O/N=C(\C#N)c1ccccc1`, the Potency was “inactive”. With `CN(C)c1ccc(C(=O)c2ccc(N(C)C)cc2)cc1` the Potency was “inactive”. With `CCCCN(CCCC)N=O` the Potency was “inactive”. With `OCC(O)CO` the Potency was “inactive”. In the case of `O=C(Nc1ccc(Br)cc1)c1cc(Br)cc(Br)c1O`, the “activation” value is reported as -3.96% (inactive). In the case of `Oc1c(Cl)c(Cl)c(Cl)c(Cl)c1Cl`, the “activation” value is reported as 1.69% (inactive). With `O=P(Oc1ccccc1)(Oc1ccccc1)Oc1ccccc1` the Potency was “inactive”. With `c1ccc(NNc2ccccc2)cc1` the Potency was “inactive”. In the case of `CC(C)(OOC(C)(C)c1ccccc1)c1ccccc1`, the Potency is reported as “inactive”. In the case of `CC(C)N(C(=O)SCC(Cl)=C(Cl)Cl)C(C)C`, the Potency is reported as “inactive”. For `COP(=S)(OC)Oc1cc(Cl)c(Cl)cc1Cl`, the Potency was “inactive”. For `C#C[C@]1(O)CC[C@H]2[C@@H]3CCC4=CC(=O)CC[C@]4(C)[C@H]3CC[C@@]21C`, the Potency was “inactive”. In the case of `c1ccc(P(c2ccccc2)c2ccccc2)cc1`, the Potency is reported as “inactive”. With `Cc1cc(Cl)ccc1OCCCC(=O)O` the Potency was “inactive”.

Molecular target: Glucocorticoid receptor (Homo sapiens) (UniProt P04150)
Assay: qHTS assay to identify small molecule antagonists of the glucocorticoid receptor (GR) signaling pathway (AID 720692; active means well fitted inhibition curve with a large enough effect in the signal ratio in the repeat runs, not every such curve was filed as active; the % refers to the signal ratio; further: potency means the concentration at half of the fitted maximal effect)
Conditions: GR-bla HeLa, beta-lactamase FRET ratio, dexamethasone-stimulated, 18 h; series mostly up to 58.5 µM; activity change, negative = inhibition: at the top concentration
Procedure, shortened: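 In a 1536-well cell format, compounds were added 4 h after seeding GR-bla HeLa cells, together with dexamethasone at 5 nM final; reporter activity was measured by FRET-substrate fluorescence following 18 h at 37 C.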
In the case of `CCC(C)c1cc([N+](=O)[O-])cc([N+](=O)[O-])c1O` (configuration not stated), the “activity change, negative = inhibition” value is reported as -4.65% (inactive). With `COP(=O)(OC)OC` the Potency was “inactive”. With `CCN(CC)C(=O)SCc1ccc(Cl)cc1` the Potency was “inactive”. With `Cc1ccccc1[N+](=O)[O-]` the Potency was “inactive”. In the case of `Cc1ccc(OP(=O)(Oc2ccc(C)cc2)Oc2ccc(C)cc2)cc1`, the Potency is reported as “inactive”. For `O=C(O)CC[N+](=O)[O-]`, the “activity change, negative = inhibition” value was 11.3% [at 78.9 µM] (inactive). For `CCCCC(CC)COC(=O)c1ccc(C(=O)OCC(CC)CCCC)c(C(=O)OCC(CC)CCCC)c1` (configuration not stated), the “activity change, negative = inhibition” value was 4.41% (inactive). For `Nn1cnnc1`, the Potency was “inactive”. With `N[C@@H](Cc1ccc(N(CCCl)CCCl)cc1)C(=O)O` the Potency was “inactive”. For `c1nc[nH]n1`, the Potency was “inactive”. For `CCOP(=S)(OCC)O/N=C(\C#N)c1ccccc1`, the Potency was “inactive”. For `CCCCN(CCCC)N=O`, the Potency was “inactive”. For `OCC(O)CO`, the Potency was “inactive”. With `O=P(Oc1ccccc1)(Oc1ccccc1)Oc1ccccc1` the Potency was “inactive”. In the case of `c1ccc(NNc2ccccc2)cc1`, the Potency is reported as “inactive”. For `CC(C)(OOC(C)(C)c1ccccc1)c1ccccc1`, the “activity change, negative = inhibition” value was -4.37% (inactive). With `CC(C)N(C(=O)SCC(Cl)=C(Cl)Cl)C(C)C` the Potency was “inactive”. For `COP(=S)(OC)Oc1cc(Cl)c(Cl)cc1Cl`, the “activity change, negative = inhibition” value was 5.8% (inactive). For `C#C[C@]1(O)CC[C@H]2[C@@H]3CCC4=CC(=O)CC[C@]4(C)[C@H]3CC[C@@]21C`, the Potency was 1690 nM (active). In the case of `c1ccc(P(c2ccccc2)c2ccccc2)cc1`, the “activity change, negative = inhibition” value is reported as -3.83% [at 78.9 µM] (inactive). With `Cc1cc(Cl)ccc1OCCCC(=O)O` the Potency was “inactive”.
